About 6,500 (4.3%) of roughly 150,000 compounds were called active. About 12% were inconclusive and are not listed. The sample as a whole holds a higher share of actives than the screen did. Unmarked numbers belong to inactive results. Calls follow the shape of the dose curve; as a rule, active = well fitted inhibition curve with a large enough effect (not every such curve was filed as active); inconclusive = small, poorly fitted or top-dose-only effect, or another doubt; inactive = no such curve, though single readings can be large or run the other way.
biological target: 15-hydroxyprostaglandin dehydrogenase [NAD(+)] (Homo sapiens) (UniProt P15428); experiment: qHTS Assay for Inhibitors of HPGD (15-Hydroxyprostaglandin Dehydrogenase); conditions: purified HPGD, NADH fluorescence kinetic, PGE2 substrate; activity change, negative = inhibition: hits give low values
Sequence (P15428 whole entry, looked up): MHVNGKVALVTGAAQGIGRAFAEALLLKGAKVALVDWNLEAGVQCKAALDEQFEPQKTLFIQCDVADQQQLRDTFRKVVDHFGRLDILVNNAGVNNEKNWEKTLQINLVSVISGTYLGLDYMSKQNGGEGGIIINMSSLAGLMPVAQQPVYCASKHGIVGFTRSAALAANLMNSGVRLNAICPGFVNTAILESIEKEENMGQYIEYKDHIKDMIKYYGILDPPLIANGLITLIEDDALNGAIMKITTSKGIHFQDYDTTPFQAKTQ
Procedure, shortened: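 NADH formation kinetics: reaction with 30 uM PGE2 and 1 mM NAD+ (final), 20 nM enzyme, Tris-HCl pH 8 with Tween 20, after 15 min compound preincubation at room temperature. Fluorescence change, last versus first of five reads.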
% is scaled to controls: 0 for no effect and ±100 for the full control effect; potency is read from the fitted curve at half-maximal effect.

Row | SMILES | activity change, negative = inhibition | Potency
1 | COc1ccccc1CNc1ncnc2ccc(-c3c(C)noc3C)cc12 |  | 6.31 µM (active)
2 | O=C(NCC1CCCO1)/C(=C/c1ccc(Cl)cc1)NC(=O)c1ccccc1 (stereo not drawn) | -23% | 
3 | Cc1ccc(C(=O)N/C(=C/c2cccnc2)C(=O)O)cc1 | -13.7% | 
4 | O=C(NCCN1CCOCC1)c1cc(Sc2cccc(Cl)c2)nc2ccccc12 | -1.7% | 
5 | COc1cccc(NC(=S)NCCCN2CCOCC2)c1 | -6.46% | 
6 | Cc1cccc(C(=O)NCC(=O)OCC(=O)N2CC3(C)CC2CC(C)(C)C3)c1 (stereo not drawn) | -5.91% | 
7 | CN(CC(=O)NC1CCCCC1)S(=O)(=O)c1ccc(Br)s1 | -1.92% | 
8 | COc1ccc(-c2nn(-c3ccccc3)cc2/C=N/Nc2ccccn2)cc1OC | -26.3% | 
9 | COC(=O)/C(C#N)=C/c1occc1C | -10.9% | 
10 | CCOC(=O)c1ccc2c(c1)nc(SCC(=O)NC(C)C)n2CC |  | 31.6 µM (active)
11 | COC(=O)CCCC1=CC2=CC(=O)C(C)(OC(=O)c3cccs3)C(=O)C2=CN1c1ccc(CO)cc1 (stereo not drawn) | -7.14% | 
12 | COc1cc(NC(=O)c2cc([N+](=O)[O-])ccc2Br)ccc1NC(=O)c1ccco1 | -20.2% | 
13 | C=C(C)c1cccc(C(C)(C)NC(=O)NC2CCCC2)c1 | -3.62% | 
14 | CCOc1ccc2nc(NC(=O)c3cc([N+](=O)[O-])ccc3N3CCOCC3)sc2c1 | -5.12% | 
15 | Cc1ccc(NC(=O)O[C@@H]2C(=O)c3cc(Br)ccc3O[C@H]2c2ccc3c(c2)OCO3)cc1Br | -8.38% | 
16 | CCN(CC)C(=O)CSc1nc2ccccc2o1 | -23.4% | 
17 | CSc1c(SCc2ccccc2)cnn(Cc2ccccc2)c1=O |  | 25.1 µM (active)
18 | COC(=O)c1sc(=S)n(-c2ccccc2)c1N |  | 14.1 µM (active)
19 | O=C(NC1CCCC1)C(NS(=O)(=O)c1ccc(Br)s1)c1ccccc1 (stereo not drawn) | -1.61% | 
20 | Cc1cc(-c2ccc(/C=N/n3cnnc3)o2)c([N+](=O)[O-])cc1C |  | 10 µM (active)
21 | CCN(CC)c1ccc(/C=N/Nc2nc(C)cc(C)n2)c(O)c1 |  | 20 µM (active)
22 | Cc1ccc(C2=NN(C(=O)CSc3nc(N)cc(N)n3)C(c3ccco3)C2)cc1 (stereo not drawn) | -20.9% | 
23 | O=C(CC(=O)N/N=C\c1cccc(Cl)c1Cl)NCc1ccccc1 | -9.68% | 
24 | CCOc1ccc(NC(=O)CSc2ncnc3c2sc2ccccc23)cc1 | -9.21% | 

Row | SMILES | activity change, negative = inhibition | Potency
25 | O=C(CCCCCNC(=O)c1ccccc1)N/N=C/c1ccccc1 | -2.21% | 
26 | CC(=O)Nc1ccc(S(=O)(=O)NC2(C(F)(F)F)C(=O)Nc3c2c(=O)[nH]c(=O)n3Cc2ccccc2)cc1 (stereo not drawn) |  | 17.8 µM (active)
27 | O=[N+]([O-])c1ccccc1/C=N/n1c(COc2ccccc2)n[nH]c1=S |  | 7.08 µM (active)
28 | Cc1nnc(SCC(=O)N2CCOCC2)[nH]c1=O | -12.2% | 
29 | COc1ccccc1N1CCN(C(=O)c2cc(-c3ccc(Cl)c(Cl)c3)on2)CC1 | -13.7% | 
30 | O=C(NCc1ccco1)O[C@@H]1C(=O)c2cc(Br)ccc2O[C@H]1c1ccc2c(c1)OCO2 | -7.84% | 
31 | C=CCNC(=S)NNC(=O)COc1c(Cl)cc(Cl)cc1Cl | -21.2% | 
32 | CCn1cc(CNC(=O)c2cc([N+](=O)[O-])c(C)c([N+](=O)[O-])c2)cn1 | -7.17% | 
33 | Cc1n[nH]c(=S)n1/N=C/c1ccc(Br)o1 | -10% | 
34 | O=C(/C=C/c1cccs1)NCc1cccnc1 | -9.43% | 
35 | O=C(CN1CCN(c2ccc(Cl)cc2)CC1)N1CCCC1 | -1.51% | 
36 | Cc1cc(C)nc(SCc2ccccc2C#N)n1 | -12.7% | 
37 | Cc1cccc(N2C(=O)SC(SC(=Nc3ccccc3)Nc3ccccc3)C2=O)c1 (stereo not drawn) |  | 14.1 µM (active)
38 | C[C@H]1Cc2c(COc3ccccc3)nc3c(c2CO1)CN(C(=O)Nc1cccc(C#N)c1)CC3 | 0.277% | 
39 | O=C(c1cccs1)N1CCN(C(=O)N2CCOCC2)CC1 | 2.42% | 
40 | CC1=C(C(N)=O)C(c2ccc3c(c2)OCO3)n2nc(-c3cccc(C)c3)nc2N1 (stereo not drawn) | -3.51% | 
41 | c1c2c(cc3sc(N4CCCCC4)nc13)OCCO2 |  | 25.1 µM (active)
42 | CC(CCO)Nc1nc2c([nH]1)c(=O)n(C)c(=O)n2C (stereo not drawn) | -11.6% | 
43 | CCOC(=O)c1cc2n(c1N)-c1ccccc1C2=O |  | 31.6 µM (active)
44 | O=C(NC1CCCC1)c1ccc(Br)s1 |  | 3.55 µM (active)
45 | O=C(NCCN1CCOCC1)c1ccc2c(c1)ncn2C1CCCC1 | -2.32% | 
46 | COCCNc1ncnc2ccc(-c3ccccc3CN(C)C)cc12 | -8.98% | 
47 | N/C(=N\OC(=O)CC1CCCCC1)c1ccccc1 | -21.9% | 
48 | CC(C)OC(=O)c1sc2nc3c(cc2c1N)C(=O)CCC3 |  | 28.2 µM (active)

Row | SMILES | activity change, negative = inhibition | Potency
49 | Cc1cc(NS(=O)(=O)c2ccccc2)no1 | -11.9% | 
50 | COc1ccc(C(=O)NNC(=S)NC(=O)c2ccccc2[N+](=O)[O-])cc1 | -1.33% | 
51 | CCN(CC)S(=O)(=O)c1cc([N+](=O)[O-])ccc1N=Nc1c(O)n(C)c2ccccc12 | -5.63% | 
52 | CC1(C)CCCC2=C1CC1C(=O)N(c3ccccc3)C(=O)C1C2 (stereo not drawn) | 0.735% | 
53 | O=C(Nc1ccc2nc3n(c(=O)c2c1)CCCCC3)c1ccccc1Cl | -20.5% | 
54 | COc1cc(Cl)c(C)cc1NC(=O)[C@@H]1CCCN1C(=O)c1cccs1 | -4.97% | 
55 | Cc1cccc(C)c1NC(=O)C(c1ccccc1)N1CC(=O)Nc2ccccc21 (stereo not drawn) | -5.54% | 
56 | O=C(Cn1nnc(-c2ccccc2)n1)NCc1ccc2c(c1)OCO2 | -12.6% | 
57 | CNC(=O)/C(C#N)=C/c1c(F)cccc1Cl | -9.42% | 
58 | Cc1nnc(SCC(=O)NC2CCCC2)s1 |  | 28.2 µM (active)
59 | Cc1ccc(C(=O)c2c(NC(=O)c3ccccc3)sc(C)c2C)cc1 |  | 14.1 µM (active)
60 | Cc1ccc2[nH]cc(CCCN3C(=O)c4ccccc4C3=O)c2c1 | -4.52% | 
61 | COc1cc(OC)cc(C(=O)Nc2ccc(S(=O)(=O)Nc3cc(C)on3)cc2)c1 | -20.6% | 
62 | COc1cc2c(cc1OC)C(=O)NCC(C)(C)O2 | -19.2% | 
63 | CCOc1ccc(S(=O)(=O)NCC2CCCO2)cc1 (stereo not drawn) | -2.22% | 
64 | Cc1cc(Br)ccc1SCC(=O)OCC(=O)NCc1ccc2c(c1)OCO2 |  | 25.1 µM (active)
65 | Cc1ccc(NC(=O)NC(=O)N(C2CCCCC2)S(=O)(=O)c2ccccc2)cc1 | -16% | 
66 | CN(Cc1ccccc1)c1nc2c(c(=O)[nH]c(=O)n2C)n1CCSc1nc2ccccc2[nH]1 | -9.14% | 
67 | CC(=O)Nc1cccc(/C(C)=N/NC(=O)c2ccccc2Cl)c1 | -5.88% | 
68 | Nc1ccc(Oc2ccc(Cl)cc2)cc1 | -8.65% | 
69 | Cc1cnc(NC(=O)CSc2c(Cl)cccc2Cl)s1 | -12.6% | 
70 | O=C(CSc1nc2ccccc2[nH]1)Nc1nc(-c2ccccc2)c(-c2ccccc2)o1 | -28.7% | 
71 | CSc1ccccc1NC(=O)Cc1ccc(Br)cc1 | -10.6% | 
72 | CCCCC(NS(=O)(=O)c1ccc(C)cc1)C(=O)Oc1ccc2c3c(c(=O)oc2c1)CCC3 (stereo not drawn) | -8.04% | 

Row | SMILES | activity change, negative = inhibition | Potency
73 | Cc1ccc(N(CC(O)CN2CCCC2)S(=O)(=O)c2ccccc2)cc1 (stereo not drawn) | -2.29% | 
74 | COc1ccnc(Oc2ccccc2)n1 | -1.44% | 
75 | COc1cc(NC(=O)c2ccccc2NS(=O)(=O)c2ccc(Cl)s2)cc(OC)c1 | -5.94% | 
76 | Cc1cccc(NC(=O)CSc2nnc(NC(=O)CN3CCOCC3)s2)c1 | -8.48% | 
77 | Cc1scc(C(=O)NNC(=S)NCc2ccccc2)c1C | -7.44% | 
78 | Cc1ccc(C)c(NC(=S)NNC(=O)c2csc(C)c2)c1 | -5.84% | 
79 | N#C/C(C(=O)N1CCOCC1)=C1/SC(Cc2ccc(F)cc2)C(=O)N1c1ccccc1 (stereo not drawn) | -13.3% | 
80 | CCOC(=O)C1=C(C)NC(=O)N(C(C)=O)C1c1ccc(Cl)cc1 (stereo not drawn) | 0.0111% | 
81 | CCc1nnc(NS(=O)(=O)c2ccc(NS(=O)(=O)c3ccccc3)cc2)s1 | 2.28% | 
82 | CCOC(=O)c1ccc(N2C(=O)CC(N(C)Cc3ccccc3)C2=O)cc1 (stereo not drawn) | -4.27% | 
83 | COC(=O)C1=C(C)N(C)C(=S)NC1c1ccccc1 (stereo not drawn) | -10.8% | 
84 | CCOC(=O)CN(Cc1ccc(OC)c(OC)c1)S(=O)(=O)c1ccc(OC)cc1 | 1.91% | 
85 | CC[C@H](C)[C@@H](NC(=O)O[C@@H]1C(=O)c2cc(OC)ccc2O[C@H]1c1cccc(OC)c1)C(=O)OC | -14.9% | 
86 | Cn1cc(CCC(=O)NCc2ccc3c(c2)OCO3)c2ccccc21 | -17.1% | 
87 | Cc1ccccc1Nc1nc(N)nc(CSc2ccccc2)n1 | -2.99% | 
88 | Cc1ccc(NN=C2C(=O)OC(C)(C)OC2=O)c(C)c1 | -9.59% | 
89 | Cc1cc(NC(=O)Nc2ccccc2)n(-c2ccccc2)n1 | -0.703% | 
90 | Cc1cccc(-n2c(N)c(C(=O)N3CCN(C)CC3)sc2=S)c1 |  | 10 µM (active)
91 | Oc1c(C=Nc2cccc3nsnc23)ccc2ccccc12 |  | 25.1 µM (active)
92 | Cc1cccc(N2Cc3ccccc3C2=NC(=O)c2ccc(Cl)nc2)c1 | -15.5% | 
93 | O=C(Nc1ccon1)c1cccc(Cl)c1 | -28.3% | 

— PubChem BioAssay AID894 (National Center for Advancing Translational Sciences (NCATS), 2007)
